# D2 PAM-1 = positive allosteric modulators of human D2 dopamine receptor | P14416 | HEK293 T-REx D2, calcium flux, EC20 dopamine potentiation | potentiation, % at 10 µM | hit rate 0.34% among 340,000 | AID 485347;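 active = potentiation over 3 SD above the plate norm, cut at about 30% in these data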; note: 0% is about no effect
# Target sequence (P14416 whole entry, looked up): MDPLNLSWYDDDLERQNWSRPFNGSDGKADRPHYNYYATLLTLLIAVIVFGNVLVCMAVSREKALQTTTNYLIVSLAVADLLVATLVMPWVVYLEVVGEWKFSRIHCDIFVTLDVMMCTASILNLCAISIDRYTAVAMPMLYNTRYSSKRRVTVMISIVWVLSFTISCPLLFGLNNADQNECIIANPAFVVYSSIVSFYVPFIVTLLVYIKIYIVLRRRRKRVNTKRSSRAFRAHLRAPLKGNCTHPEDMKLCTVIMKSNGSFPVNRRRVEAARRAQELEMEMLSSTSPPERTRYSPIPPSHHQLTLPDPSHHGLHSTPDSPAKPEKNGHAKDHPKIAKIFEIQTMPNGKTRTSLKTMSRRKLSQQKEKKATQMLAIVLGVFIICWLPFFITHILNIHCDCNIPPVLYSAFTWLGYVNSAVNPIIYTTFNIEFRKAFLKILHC
#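 Calcium flux readout, no-wash dye, 1 read/s. Inducible HEK293 Trex D2 line, overnight 30 C. Compound alone 180 s (agonist flags), then EC20 dopamine, another 180 s to score potentiation.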
# D2 ag-1 = human D2 receptor agonism in beta-arrestin assay | P14416 | DiscoveRx PathHunter D2 beta-arrestin, luminescence, 90 min; 100% = 57 uM dopamine signal | activation, % (concentration not given with the values) | hit rate 0.084% among 360,000; in the data active = activation above about 40%
#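 DiscoveRx PathHunter D2 beta-arrestin cells (2,100/well) attached overnight, then compound-stimulated 90 min at 37 C in HBSS/10 mM HEPES/0.1% Tween-20 buffer; beta-galactosidase complementation read by luminescence after 1 h at ambient temperature. Dopamine 57 uM final (EC100) as control.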
# D2 ag-2 = agonists of human D2 dopamine receptor. AID 485358. HEK293 T-REx D2 cells, calcium flux agonist mode. hit rate 0.53% among 340,000. activation, % at 2 µM;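 active = activation over 3 SD above normal in the single-dose calcium agonist read, cut at about 30% in these data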; note: 0% is about no effect
#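 Tetracycline-induced HEK293 T-REx cells with force-coupled D2 receptor, plated overnight at 30 C, loaded with no-wash calcium dye. After a 10 s baseline, compound was pin-added and calcium flux read kinetically for 180 s; calcium rises flagged agonists.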
# D2 antagonist = antagonizes the human D2 dopamine receptor. HEK293 TREx D2 cells, calcium flux, dopamine EC80. inhibition, % at 10 µM. hit rate 2% among 340,000; in the data active = inhibition above about 30%; inactive = below that, where a call was filed; note: 0% is about no effect
#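 Compounds are added to dye-loaded, induced HEK293 T-REx cells coupled to calcium release via D2; after a 3 min kinetic read an EC80 dopamine stimulus is given and fluorescence is recorded for 3 more min.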
# D2 PAM-2 = positive allosteric modulators of human D2 dopamine receptor. DiscoveRx D2 beta-arrestin cells, luminescence, 90 min; 100% = 57 uM dopamine signal. AID 624464. hit rate 0.23% among 360,000. potentiation, % (concentration not given with the values); in the data active = potentiation above about 50%
#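 D2 cells co-treated with compound plus 50 nM dopamine (EC20) for 90 min at 37 deg C to detect potentiation. Beta-arrestin recruitment was read as enzyme-fragment luminescence after 1 h at ambient temperature. Full response was set by 57 uM dopamine.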
# Active calls of the source: *; ? = inconclusive; . = no result shown. Rows were chosen to be rich in hits. Some 2.4% of all compounds tested hit in one or more screens of this group.
SMILES,D2 PAM-1,D2 ag-1,D2 ag-2,D2 antagonist,D2 PAM-2
CCN(C(=O)CSc1nc2n[nH]c(C)c2c(=N)n1-c1cccc(OC)c1)c1cccc(C)c1,-10.3,.,0.1,.,.
CCC1CCCCN1S(=O)(=O)c1ccc(NC(=O)c2snnc2C)cc1 (stereo unspecified),36.3*,4.3,0.4,-8.4,-2.9
O=C(Nc1nc2n(n1)C(c1ccc(Cl)cc1)CC(c1ccc(Cl)cc1)N2)c1ccco1 (stereo unspecified),-10.4,-2.7,0.4,31.9*,-15.2
Cn1c(=O)c2sccc2n2c(CCCC(=O)Nc3ccc(Oc4ccccc4)cc3)nnc12,-1.0,.,-0.2,.,.
O=C1CSC(=Nc2cccc([N+](=O)[O-])c2)N1,-6.1,-6.2,1.0,42.8*,-11.4
CN1C(=O)/C(=C/c2cc(C(C)(C)C)c(O)c(C(C)(C)C)c2)NC1=S,2.0,?,-1.5,-1.9,52.1*
O=C(Nc1ccccc1Cl)c1cc[n+](Cc2ccc([N+](=O)[O-])cc2)cc1,4.6,-1.9,0.3,-8.7,-11.8
Cc1ccccc1OCCCCCNCCO,-6.8,0.0,0.0,-1.5,-8.9
CCN1CCN(C2=C(NS(=O)(=O)c3ccc(C)cc3)C(=O)c3ccccc3C2=O)CC1,-1.1,2.7,-0.1,39.3*,-24.1
O=C(CN(CCCN1CCOCC1)C(=O)Cn1nnc(-c2ccc(F)cc2)n1)NC1CCCCC1,-9.7,-3.8,0.8,1.5,-13.9
CC1CCN(S(=O)(=O)c2ccc3c(ccc(=O)n3CC(=O)Nc3ccc(C(C)C)cc3)c2)CC1,6.4,.,0.3,.,.
COc1ccccc1OCCCn1c(=O)oc2ccc(C)cc21,4.1,-1.9,0.5,-7.2,0.7
COc1cc(N)c(Cl)cc1C(=O)OCC(=O)c1cccs1,-13.4,-3.8,0.8,32.7*,-4.2
C=CCC(=O)N(CC)CC1CCCN(CCc2cccc(F)c2)C1 (stereo unspecified),-16.9,-2.1,0.0,49.5*,-1.3
COc1ccc(/C=C2\COc3ccccc3C2=O)cc1OC,18.2,0.7,0.2,-2.5,5.1
O=C(COc1ccc(S(=O)(=O)N2CCOCC2)cc1Cl)NCc1ccccn1,33.6*,0.9,0.6,24.7,0.5
O=C(CSc1ncccn1)NC(=O)c1ccccc1,34.0*,-5.8,0.5,-10.5,8.5
COc1ccc(-n2ncc3c(NC(C)(C)CO)ncnc32)cc1,8.8,.,0.6,.,.
Cc1ccc(NC(=O)Cn2c(=O)n(CC3CCCO3)c(=O)c3ccccc32)cc1 (stereo unspecified),-8.2,.,.,.,.
COc1ccccc1N1CCN(S(=O)(=O)c2ccc3c(c2)CC(C)N3C(C)=O)CC1 (stereo unspecified),-13.7,-1.1,-0.3,32.8*,-8.2
CC(Sc1nnnn1C1CC1)C(=O)N1CC(=O)Nc2ccccc21 (stereo unspecified),-0.8,2.8,-0.2,47.0*,28.2
Cc1c(Cl)cccc1NC(=O)c1oc2ccc(S(=O)(=O)N3CCCCCC3)cc2c1C,-13.7,.,-0.3,.,.
COc1ccc(/C=N/NC(=O)c2nn(-c3ccccc3)c(=O)c3c(N)scc23)cc1,-3.1,6.7,-0.1,-2.3,23.5
CN(CCC(=O)Nc1ccc(Cl)cc1)Cc1ccccc1,-26.3,-10.0,-0.6,45.2*,-27.6
CCOc1ccc(NC(=O)/C=C\C(=O)N(c2ccc(C(C)C)cc2)C(C(=O)NCc2ccco2)c2ccc(F)cc2)cc1 (stereo unspecified),-7.8,.,.,.,.
SMILES,D2 PAM-1,D2 ag-1,D2 ag-2,D2 antagonist,D2 PAM-2
O=C(NC1CCN(Cc2ccccc2)CC1)c1ccccc1,-26.4,-4.1,-0.5,73.8*,-23.0
O=C(COc1ccc(S(=O)(=O)NC2CCCCC2)cc1Cl)NCC1CCCO1 (stereo unspecified),8.9,-2.7,-1.4,-20.0,-8.5
O=C(Cn1cc([N+](=O)[O-])cn1)NCCc1nc2ccccc2[nH]1,3.7,-6.6,2.0,-1.4,-0.4
CC1CCCN(c2nc3c(c(=O)n(C)c(=O)n3C)n2CCSc2nc3ccccc3o2)C1 (stereo unspecified),30.4*,-2.3,-0.6,-11.4,-4.7
Cc1ccc(NC(=O)CSc2nc(=O)n(CCCN3CCOCC3)c3c2CCCC3)cc1F,2.9,-2.4,-2.5,31.1*,-31.5
O=C(NC1CCN(Cc2ccccc2)CC1)C1COc2ccccc2O1 (stereo unspecified),-24.9,3.1,-1.8,34.2*,-45.6
Cc1ccc(C(=O)Nc2cc(Cl)ccc2N2CCCCC2)s1,-4.5,-0.3,0.5,32.2*,-1.8
